# This is a sample that favours compounds with a hit; in the whole collection about 1.7% have one here.
# eIF4E 4G PPI: inhibitors of eIF4E and eIF4G interaction in translation initiation; P63073+Q04637; TR-FRET eIF4E-eIF4GI(517-606) binding, 2 h; inhibition, % at 21.7 µM; 220,000 compounds, 0.37% hits;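 active = inhibition above about 30%, limit read from the data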;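 also: 0% = full FRET control wells and 100% = background wells lacking eIF4GI fragment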
# PABP FP inh: blocks human PABP binding to poly(A) RNA; fluorescence polarization; 290,000 compounds, 1% hits; AID 2014; calls only at 35 µM;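 also: calls also rest on retests at 20 µM and on dose response follow-up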
# EBV gp42 block: inhibitors of Epstein-Barr virus glycoprotein 42. inhibition, % (tested at 21.74 µM). Fluorescence polarization binding assay, mP read-out. AID 1085. Q1HVG2. 220,000 compounds, 0.42% hits; in the data active = inhibition above about 50%
# Target sequence (Q1HVG2 whole entry, looked up): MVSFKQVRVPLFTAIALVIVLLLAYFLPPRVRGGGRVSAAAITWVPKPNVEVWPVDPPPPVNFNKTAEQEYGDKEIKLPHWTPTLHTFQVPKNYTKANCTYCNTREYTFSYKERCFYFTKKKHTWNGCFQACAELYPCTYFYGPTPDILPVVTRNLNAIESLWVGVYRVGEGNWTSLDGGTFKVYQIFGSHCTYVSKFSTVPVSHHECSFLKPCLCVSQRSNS
# eIF4H inh: inhibitors of RNA binding by human eIF4H; Q15056; eIF4H fluorescence polarization binding assay; inhibition, % at 35 µM; 290,000 compounds, 0.94% hits;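 also: calls also rest on retests at 20 µM and on dose response follow-up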
# MLLE-PAM2 inh: blocks PAM2 peptide binding to the PABP1 MLLE domain; GST-MLLE / FITC-PAM2 fluorescence polarization; inhibition, % at 20 µM; 360,000 compounds, 0.36% hits; in the data active = inhibition above about 35%, passing the limit was not always enough;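 also: plate controls were DMSO wells with GST-MLLE for no effect and wells lacking GST-MLLE protein for full effect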
# * marks the source's active call; other numbers are inactive results; i = inactive; ? = inconclusive; · = no result given; + = active, no number; [ ] = dose if it differs, or a comment. Unless noted, no rule for the calls is given here.
SMILES,eIF4E 4G PPI,PABP FP inh,EBV gp42 block,eIF4H inh,MLLE-PAM2 inh
O=C1CN(C(=O)COC(=O)c2ccccc2Br)c2ccccc2N1,·,·,·,·,2
Cc1ccc(S(=O)(=O)NCC(=O)OCC(=O)Nc2ccc3c(c2)OCCO3)cc1,·,·,·,·,-18
O=c1[nH]c2cc3c(cc2cc1CN(Cc1nnnn1CC1CCCO1)C1CCCCC1)OCO3 (configuration not stated),7,i,57*,24,72
O=C(CCS(=O)(=O)c1ccc(Br)cc1)NCCC1=CCCCC1,·,i,·,64*,0
O=C(CCNC(=O)C1CCN(S(=O)(=O)c2ccc(F)cc2)CC1)NCc1ccccc1,·,·,·,·,-7
CC(=O)Nc1ccc2c(=O)n(-c3ccccc3)sc2c1,·,·,·,·,26
CN1C(=O)S/C(=C/c2cccn2-c2cccc(C(=O)O)c2)C1=O,0,i,0,20,17
CCCCCn1c(=O)c(C(=O)c2ccccc2)nc2ccccc21,2,+,-11,-14,-6
C=C1C(=O)c2sccc2C(c2ccc(OC)c(OC)c2)C1COC(C)=O (configuration not stated),·,·,·,·,9
O=C1CC(=O)N(Cc2ccco2)C(=O)N1,31*,i,-36,?,-105
CC(C)Cc1nnc(NC(=O)Cc2cccs2)s1,30,+,2,74*,-58
N=c1c(S(=O)(=O)c2ccccc2)cc2c(=O)n3ccccc3nc2n1Cc1ccco1,·,+,·,95*,-13
COc1cc(C(=O)N2CCCC(C)(C(=O)NS(=O)(=O)C3CC3)C2)cc(OC)c1OC (configuration not stated),·,·,·,·,0
COc1ccc2c(c1)OC[C@H]1[C@@H]2N2C(=O)CNC(=O)[C@@]2(C)[C@H]1c1ccccc1,·,·,·,·,-5
Cc1cccn2c(=O)c3cc(S(=O)(=O)c4ccccc4)c(=N)n(Cc4ccco4)c3nc12,15,i,12,86,9
CCOC(=O)C1CCCN(S(=O)(=O)c2ccc3c(c2)N(C)C(=O)CC(=O)N3C)C1 (configuration not stated),·,i,·,-13,-33
CNc1nc(-c2ccccc2)cc(C(F)(F)F)c1C#N,0,+,-6,96*,8
COc1ccc(CC(=O)NNC2=Nc3cccc4cccc2c34)cc1OC,-4,i,0,-2,-17
Cc1ccccc1NC(=O)c1nc2nccc(C)n2n1,-5,i,4,+,9
CC1CCCC(C)N1C(=O)COC(=O)c1cc(F)c(F)cc1Cl (configuration not stated),·,·,·,·,3
COc1ccc(NS(=O)(=O)c2cc3c4c(c2)C(C)C(=O)N4CCC3)cc1 (configuration not stated),·,·,·,·,0
O=C(Nc1cccc(CNCCc2c[nH]c3ccccc23)c1)c1ccccc1Cl,·,i,·,14,-5
COc1ccc(NC(=O)c2c3c(nc4ccccc24)CCC3)cc1S(=O)(=O)N1CCOCC1,19,+,37,99,-15
O=C(N/N=C/c1cccnc1)c1ccc(NC(=O)c2ccccc2Cl)cc1,·,i,·,-4,-13
COc1ccc(-c2nnc(Nc3ccc(S(=O)(=O)Nc4nccs4)cc3)c3ccccc23)cc1,11,i,52*,56,11
SMILES,eIF4E 4G PPI,PABP FP inh,EBV gp42 block,eIF4H inh,MLLE-PAM2 inh
O=C(CN1CCN(Cc2ccccc2)CC1)Nc1cccc(Cl)c1Cl,·,·,·,·,-8
O=C(Nc1ccc(OCc2ccccc2)cc1)Nc1cccnc1,·,i,·,-5,-6
O=C1CC(c2ccco2)Sc2nc3ccccc3n21 (configuration not stated),2,+,-31,89*,-51
COc1ccc(OC)c(N2Cc3cc(C)c(C)cc3C2)c1,-2,i,-15,105*,-22
CN(C)Cc1c(C(=O)N/N=C/C2CC=CCC2)nnn1-c1nonc1N (configuration not stated),·,i,·,10,8
COc1cc(Cn2c3ccc(NC(=O)NCCc4ccccc4)cc3c(=O)n2C)ccc1F,·,·,·,·,0
N#CCCN(Cc1ccccc1)C(C(=O)NC1CCCCC1)c1ccnc2ccccc12 (configuration not stated),·,·,·,·,2
Cc1ccc(N/C=C2/Sc3ccccc3NC2=O)cc1,3,+,-103,?,-36
C/C(CC(=O)Nc1c(C)cc(C)cc1C)=N\NC(=O)c1cnccn1,1,i,-7,-6,6
Fc1ccccc1/C=N/Nc1ncnc2nc[nH]c12,3,i,59*,0,13
COC(=O)C1=C(C)N(CCCC(=O)O)C(=O)NC1c1ccccc1Cl (configuration not stated),·,·,·,·,2
O=C(CSc1ccccn1)N/N=C/c1ccccc1[N+](=O)[O-],21,+,-17,+,-5
Cc1ccccc1NC(=O)CCS(=O)(=O)c1ccc(Br)s1,·,i,·,58*,4
COc1ccc(NC(=O)CCl)cn1,-6,?,71*,?,·
O=c1c2ccccc2[nH]c2ccc(O)cc12,·,+,·,92*,26
CCOC(=O)c1cc2c(=O)n3ccccc3nc2n(Cc2ccco2)c1=NC(=O)c1ccccc1OC,2,i,12,51*,3
O=c1c2ccccc2nc2n1CCCCC2,2,i,-26,6,-6
CCN1C(=O)C2C(C1=O)N1C(c3ccccc3)C3C(=O)N(CC)C(=O)C3N1C2c1ccccc1 (configuration not stated),-14,i,7,4,-4
O=[N+]([O-])c1ccc(/C=C/C2=NN(c3ccccc3)C(c3ccco3)C2)o1 (configuration not stated),6,i,-26,42,-91
Cc1ccc(S(=O)(=O)/N=C2/C=C(Sc3ncn[nH]3)C(=O)c3ccccc32)cc1,34*[fluorescence artefact?],i,5,7,50*
COc1ccc(CCNC(=O)c2ccc(OCc3c(C)noc3C)c(OC)c2)cc1,·,·,·,·,-5
CC(C)CC(=O)N1CCN(S(=O)(=O)c2ccc3ccccc3c2)CC1,-1,i,-11,5,-4
CC(C)c1nc2c([nH]1)c(=O)n(C)c(=O)n2C,3,i,-26,54*,1
Cc1ccc(C2Nc3cccc4cccc(c34)N2)s1,8,+,-3,103,12
CCOC(=O)Cn1c(=O)oc2cc(S(=O)(=O)NCc3cccs3)ccc21,54*[fluorescence artefact?],i,-5,-10,-4
COc1cc(C(=S)N2CCC(C(N)=O)CC2)ccc1O,1,i,-17,-6,19
COc1cc(C(=S)N2CCCC2)ccc1O,-1,i,-10,2,40*
CCCCCc1c2c(cc(O)c1C(=O)O)OC(=O)c1cc(C(=O)CCCC)c(OC)cc1O2,·,·,·,·,2
CC1CC1C(=O)OCC(=O)Nc1cccc([N+](=O)[O-])c1 (configuration not stated),2,+,15,?,-1
